Assay results published in PubChem BioAssay (Tox21).
Several values for one entry are separate records, joined by “and”; a condition that tells them apart may be missing. Equal values may be shown once. Records with an inconclusive call do not appear. Entries that show only a call come without a potency. Activity calls are given as the source filed them. Unless noted, calls come from the whole dose curve; as a rule, active = well fitted curve in the direction sought with a large enough effect in the repeat runs; inconclusive = weak or mixed curves; inactive = no such curve, though single readings can be large; an effect the other way counts as inactive or inconclusive.

Key:
[1] = A CellTox Green Cytotoxicity Assay to monitor cytotoxicity in HEK293 cells - 32 hour (AID 1224881); note: nearly all actives have a fitted effect of over 40% in size; note: potency is the fitted concentration of half-maximal effect
In short: (§1)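 HEK293 cells premixed with CellTox Green dye were seeded at 600 cells/well and left 5 h at 37 C/5% CO2 before pin transfer of 23 nL compound in DMSO. Fluorescence from dye bound to dead-cell DNA was read during 40 h treatment.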

[2] = A CellTox Green Cytotoxicity Assay to monitor cytotoxicity in HepG2 cells - 0 hour (AID 1224882); note: nearly all actives have a fitted effect of over 35% in size
In short: (§2)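 HepG2 cells were seeded together with the CellTox Green dye at 600 cells/well, left 5 h at 37 C/5% CO2, then given compounds in DMSO. Fluorescence from dye bound to dead-cell DNA was read repeatedly over 40 h of treatment at 37 C.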

[3] = A CellTox Green Cytotoxicity Assay to monitor cytotoxicity in HepG2 cells - 32 hour (AID 1224883); note: nearly all actives have a fitted effect of over 50% in size; note: potency is the fitted concentration of half-maximal effect
In short: as §2

[4] = A CellTox Green Cytotoxicity Assay to monitor cytotoxicity in HEK293 cells - 8 hour (AID 1224884); note: nearly all actives have a fitted effect of over 35% in size; note: potency is the fitted concentration of half-maximal effect
In short: as §1

[5] = A CellTox Green Cytotoxicity Assay to monitor cytotoxicity in HEK293 cells - 16 hour (AID 1224888); note: nearly all actives have a fitted effect of over 35% in size; note: potency is the fitted concentration of half-maximal effect
In short: as §1

[6] = A CellTox Green Cytotoxicity Assay to monitor cytotoxicity in HepG2 cells - 8 hour (AID 1224890); note: nearly all actives have a fitted effect of over 45% in size
In short: as §2

[7] = target: Estrogen receptor (Homo sapiens) (UniProt P03372); assay: qHTS assay to identify small molecule antagonists of the estrogen receptor alpha (ER-alpha) signaling pathway using the BG1 cell line in the presence of 0.1 nM 17-beta-estradiol (AID 1259244); note: nearly all actives have a fitted effect of over 50% in size; note: potency is the fitted concentration of half-maximal effect
Estrogen receptor (Homo sapiens), sequence (P03372 whole entry, looked up): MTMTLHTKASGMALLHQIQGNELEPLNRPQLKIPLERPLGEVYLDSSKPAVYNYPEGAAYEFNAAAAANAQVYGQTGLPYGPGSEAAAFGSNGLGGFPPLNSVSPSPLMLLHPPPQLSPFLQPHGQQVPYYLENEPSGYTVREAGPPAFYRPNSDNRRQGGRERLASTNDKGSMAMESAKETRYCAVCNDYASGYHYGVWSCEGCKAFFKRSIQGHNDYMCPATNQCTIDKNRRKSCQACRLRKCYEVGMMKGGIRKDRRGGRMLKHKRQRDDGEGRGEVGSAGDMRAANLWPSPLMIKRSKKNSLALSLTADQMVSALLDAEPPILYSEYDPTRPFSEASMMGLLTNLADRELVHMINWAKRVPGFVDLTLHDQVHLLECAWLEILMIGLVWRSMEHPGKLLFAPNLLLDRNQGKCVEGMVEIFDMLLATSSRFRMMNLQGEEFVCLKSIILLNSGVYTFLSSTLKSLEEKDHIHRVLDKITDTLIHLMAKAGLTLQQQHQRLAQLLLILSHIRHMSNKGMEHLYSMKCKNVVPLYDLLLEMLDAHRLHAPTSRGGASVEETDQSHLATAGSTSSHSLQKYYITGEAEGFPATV
In short: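 VM7Luc4E2 cells (endogenous full-length ER-alpha, stable 4xERE-luciferase) were grown 5 days in phenol red-free medium with charcoal-stripped FBS, then exposed 22 h at 37C to compounds plus 0.1 nM (final) 17beta-estradiol; ONE-Glo luminescence read-out.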

[8] = qHTS assay to identify small molecule HDAC inhibitors (AID 1259364); note: top concentration of the series differs between compounds; nearly all actives have a fitted effect of over 45% in size
In short: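 Wild-type HCT-116 cells were plated overnight, exposed to compounds for 2 h at 37 °C, then given HDAC-Glo class I/II luminogenic reagent for 30 min at room temperature before luminescence was read.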

[9] = qHTS assay to identify small molecule HDAC inhibitors - cell viability counter screen (AID 1259365); note: series mostly up to about 92 µM; nearly all actives have a fitted effect of over 50% in size
In short: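 Viability readout: CellTiter-Glo luminescence. Wild-type HCT-116 cells, 2hr compound treatment following overnight attachment at 37 C.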

[10] = qHTS assay to identify small molecule agonists of the sonic hedgehog signaling (Shh) pathway - cell viability counter screen (AID 1259366); note: nearly all actives have a fitted effect of over 50% in size; note: potency is the fitted concentration of half-maximal effect
In short: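 Viability measured fluorometrically (CellTiter-Fluor, 1hr, 37C) in 3T3 Gli1-Luc reporter cells after 23hr compound exposure within a 24hr incubation at 37C/5% CO2.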

[11] = qHTS assay to identify small molecule antagonists of the sonic hedgehog signaling (Shh) pathway - cell viability counter screen (AID 1259367); note: nearly all actives have a fitted effect of over 55% in size; note: potency is the fitted concentration of half-maximal effect
In short: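 Using CellTiter-Fluor, viability of Gli1-Luc reporter 3T3 cells is read by fluorescence in the wells used for the Shh luciferase assay. Treatment lasts 23 hr with conditioned medium, then reagent 1 hr at 37C.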

[12] = qHTS assay to identify small molecule agonists of the sonic hedgehog signaling (Shh) pathway (AID 1259368; calls by dose curve; note: series mostly up to about 92 µM; nearly all actives have a fitted effect of over 15% in size)
In short: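 NIH/3T3-derived 3T3Gli1-Luc cells carrying a stably integrated Gli1 response element–firefly luciferase reporter were plated, left 4 hr at 37 C, then given compounds in DMSO for 24 hr. Luminescence was read 30 min after adding luciferase reagent.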

[13] = qHTS RealTime-Glo MT Cell Viability Assay in HEK293 cells - 8 hour (AID 1224887); note: nearly all actives have a fitted effect of over 50% in size; note: potency is the fitted concentration of half-maximal effect
In short: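 HEK293 cells mixed with RealTime-Glo reagents (NanoLuc plus cell-permeant prosubstrate) at 600 cells/well, preincubated 5 h at 37 C/5% CO2, then given 23 nL compound in DMSO. Nonlytic luminescence from viable cells was read at 0, 8, 16, 24, 32 and 40 h.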

[14] = qHTS RealTime-Glo MT Cell Viability Assay in HepG2 cells - 0 hour (AID 1224889); note: nearly all actives have a fitted effect of over 50% in size; note: potency is the fitted concentration of half-maximal effect
In short: (§3)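 Viability was tracked continuously by NanoLuc luminescence from prosubstrate reduced by living HepG2 cells, at successive time points over 40 h of compound exposure. Cells with reagent were preincubated 5 h at 37 °C before compound addition.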

[15] = qHTS assay to identify small molecule antagonists of the androgen receptor (AR) signaling pathway using the MDA cell line in the presence of 0.5 nM R1881 - cell viability counter screen (AID 1259242); note: nearly all actives have a fitted effect of over 45% in size
In short: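 MDA-kb2 cells (human breast carcinoma, stably carrying MMTV-luciferase reporter) were exposed to compounds with 0.5 nM R1881 (final) for 16 hr at 37C, 0% CO2; viability then read as live-cell protease fluorescence (CellTiter-Fluor, 30 min) in the same wells.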

[16] = qHTS assay to identify small molecule phospholipidosis (PLD) inducers (AID 1259344; active = well fitted curve in the direction sought with a large enough effect; an effect the other way counts as inactive or inconclusive)
In short: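 Fluorescent phospholipid staining (LipidTOX Red) measured by automated microscopy in fixed HepG2 cells after 24 h treatment; nuclei counterstained with Hoechst 33342; amiodarone as reference inducer.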

[17] = qHTS assay to identify small molecule antagonists of the estrogen receptor alpha (ER-alpha) signaling pathway using the BG1 cell line in the presence of 0.1 nM 17-beta-estradiol - cell viability counter screen (AID 1259241); note: nearly all actives have a fitted effect of over 40% in size
In short: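 The cell line endogenously expresses full-length ER-alpha and carries four EREs driving luciferase. Cells are cultured 5 days hormone-free, treated 22 hr with compounds and 0.1 nM estradiol, then viability is read by fluorescence.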

[18] = qHTS RealTime-Glo MT Cell Viability Assay in HepG2 cells - 16 hour (AID 1224885); note: nearly all actives have a fitted effect of over 50% in size; note: potency is the fitted concentration of half-maximal effect
In short: as §3

[19] = qHTS RealTime-Glo MT Cell Viability Assay in HEK293 cells - 24 hour (AID 1224886); note: nearly all actives have a fitted effect of over 50% in size; note: potency is the fitted concentration of half-maximal effect
In short: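 Viability tracked continuously by luminescence as live cells reduce a prosubstrate for NanoLuc; HEK293 cells preincubated 5 h, compound-treated at 37 C, and read at 0, 8, 16, 24, 32 and 40 h.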

[20] = target: Androgen receptor (Homo sapiens) (UniProt P10275); assay: qHTS assay to identify small molecule antagonists of the androgen receptor (AR) signaling pathway using the MDA cell line in the presence of 0.5 nM R1881 (AID 1259243); note: nearly all actives have a fitted effect of over 50% in size; note: potency is the fitted concentration of half-maximal effect
Androgen receptor (Homo sapiens), sequence (P10275 whole entry, looked up): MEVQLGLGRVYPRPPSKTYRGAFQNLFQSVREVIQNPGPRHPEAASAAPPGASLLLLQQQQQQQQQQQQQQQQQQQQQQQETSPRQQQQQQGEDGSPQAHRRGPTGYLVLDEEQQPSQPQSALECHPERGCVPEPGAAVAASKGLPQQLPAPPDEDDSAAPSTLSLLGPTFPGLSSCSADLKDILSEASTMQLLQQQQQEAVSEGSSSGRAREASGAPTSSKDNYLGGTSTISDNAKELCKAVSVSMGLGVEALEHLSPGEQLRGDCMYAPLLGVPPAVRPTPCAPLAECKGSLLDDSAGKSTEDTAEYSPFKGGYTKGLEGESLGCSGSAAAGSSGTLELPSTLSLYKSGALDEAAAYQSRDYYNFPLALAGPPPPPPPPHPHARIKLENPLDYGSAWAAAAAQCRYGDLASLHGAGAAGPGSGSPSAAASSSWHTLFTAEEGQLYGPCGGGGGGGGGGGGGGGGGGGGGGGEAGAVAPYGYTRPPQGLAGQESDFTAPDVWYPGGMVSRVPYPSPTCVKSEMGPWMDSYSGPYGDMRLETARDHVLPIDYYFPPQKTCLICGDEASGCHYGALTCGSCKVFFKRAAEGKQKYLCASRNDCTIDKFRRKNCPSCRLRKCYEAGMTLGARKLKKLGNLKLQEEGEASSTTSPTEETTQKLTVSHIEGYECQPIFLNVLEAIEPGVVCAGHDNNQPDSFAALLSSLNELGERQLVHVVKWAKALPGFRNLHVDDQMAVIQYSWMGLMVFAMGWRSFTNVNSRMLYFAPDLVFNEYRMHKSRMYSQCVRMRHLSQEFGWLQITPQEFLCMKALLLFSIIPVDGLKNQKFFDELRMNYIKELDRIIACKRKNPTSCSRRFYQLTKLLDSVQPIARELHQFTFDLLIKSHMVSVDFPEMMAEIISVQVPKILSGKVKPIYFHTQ
In short: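 MDA-kb2 human breast carcinoma cells carrying an MMTV-luciferase reporter (AR- and GR-responsive) were plated, rested 5 hr at 37C, dosed with compounds, then stimulated with 0.5 nM R1881 (final) for 16 hr; luminescence was read after ONE-Glo.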

SMILES | Potency [1] | Potency [2] | Potency [3] | Potency [4] | Potency [5] | Potency [6] | Potency [7] | Potency [8] | Potency [9] | Potency [10] | Potency [11] | outcome [12] | Potency [13] | Potency [14] | Potency [15] | Potency [16] | Potency [17] | Potency [18] | Potency [19] | Potency [20]
C=CC(=O)OCCOCCOCCOCCOC(=O)C=C | 54.4 µM (active) | inactive | 39.1 µM (active) and 13.7 µM (active) | inactive | inactive | inactive | 54.8 µM (active) | inactive | inactive | 27.4 µM (active) and 21.5 µM (active) | 19.4 µM (active) and 27.1 µM (active) | inactive |  |  |  |  |  |  |  | 
CCC(=O)O[C@]1(C(=O)CCl)[C@@H](C)C[C@H]2[C@@H]3CCC4=CC(=O)C=C[C@]4(C)[C@@]3(F)[C@@H](O)C[C@@]21C | inactive | inactive | inactive | inactive | inactive | inactive | inactive | inactive | inactive | inactive | inactive | inactive | inactive | inactive | inactive | inactive |  |  |  | 
CCc1c(C(=O)NN2CCCCC2)nn(-c2ccc(Cl)cc2Cl)c1-c1ccc(Br)cc1 | inactive | inactive | inactive | inactive | inactive | inactive | inactive | inactive | inactive | inactive | inactive | inactive |  | inactive | inactive |  | inactive |  |  | 
CCCCc1nc2cccnc2n1Cc1ccc(-c2ccccc2-c2nnn[nH]2)cc1 | inactive | inactive | inactive | inactive | inactive | inactive | inactive | inactive | inactive | 15.4 µM (active) | 17.2 µM (active) | inactive |  | 24.5 µM (active) | inactive |  | inactive |  |  | 
CCOc1ccc(N)c([N+](=O)[O-])c1 | inactive | inactive | inactive | inactive | inactive | inactive |  | inactive | inactive | inactive | inactive | inactive |  | inactive | inactive |  | inactive | inactive |  | 
O=C(c1ccc(F)cc1)C1CCN(CCn2c(=S)[nH]c3ccccc3c2=O)CC1 | inactive | inactive | inactive | inactive | inactive | inactive |  | inactive | inactive | inactive | inactive | inactive | 4.77 µM (active) | inactive | inactive |  | inactive |  | 7.56 µM (active) | inactive
CCCCCCCCCCCCCCOS(=O)(=O)O | 43.6 µM (active) | inactive | 38.9 µM (active) | 21.9 µM (active) | 43.6 µM (active) |  | inactive | inactive | inactive | inactive | inactive | inactive | inactive | inactive | inactive |  | inactive |  | inactive | 
CCCCC(CC)COC(=O)COc1ccc(Cl)cc1Cl (stereo unspecified) | inactive | inactive | inactive | inactive | inactive | inactive |  | inactive | inactive | inactive | inactive | inactive | inactive |  | inactive |  | inactive |  | inactive | 
COc1ccc(S(=O)(=O)N2C(=O)[C@@](c3ccccc3OC)(N3C[C@H](O)C[C@H]3C(=O)N(C)C)c3cc(Cl)ccc32)c(OC)c1 | inactive | inactive | inactive | inactive | inactive | inactive |  | inactive | inactive | 8.63 µM (active) | 9.69 µM (active) | inactive |  |  |  |  |  |  |  | 54.5 µM (active)
CC(C)C[C@H]1C(=O)N2CCC[C@H]2[C@]2(O)O[C@](NC(=O)[C@@H]3C=C4c5cccc6[nH]c(Br)c(c56)C[C@H]4N(C)C3)(C(C)C)C(=O)N12 | inactive | inactive | inactive | inactive |  | inactive |  | inactive | inactive |  |  | inactive |  |  | inactive | inactive | inactive | 13.2 µM (active) |  | 
CCOc1ccc(O)cc1 | inactive | inactive | inactive | inactive | inactive | inactive | inactive | inactive | inactive | inactive | inactive | inactive |  | inactive | inactive |  | inactive | inactive |  | 
O=C(OCCCCCCOC(=O)c1ccccc1)c1ccccc1 | inactive | inactive | inactive | inactive | inactive | inactive | inactive | inactive | inactive | inactive |  | inactive |  | inactive | inactive |  | inactive |  |  | 
CN(C)c1ccc(CCO)cc1 | inactive | inactive | inactive | inactive | inactive | inactive | inactive | inactive | inactive | inactive | inactive | inactive | inactive | inactive | inactive |  | inactive |  |  | 
CCCCCC[C@@H](O)C/C=C\CCCCCCCC(=O)OC | inactive | inactive | inactive | inactive |  | inactive |  | inactive | inactive | inactive |  | inactive |  |  | inactive |  | inactive |  | inactive | inactive
CCO[C@H](Cc1ccc(OCCc2ccc(OS(C)(=O)=O)cc2)cc1)C(=O)O | inactive | inactive | inactive | inactive |  | inactive | inactive | inactive | inactive | inactive | inactive | inactive | inactive | inactive | inactive | inactive | inactive |  |  | inactive
COc1cc2nc(N(C)CCCNC(=O)C3CCCO3)nc(N)c2cc1OC (stereo unspecified) | inactive | inactive | inactive | inactive | inactive | inactive |  | inactive | inactive | inactive | inactive | inactive |  | inactive | inactive | inactive |  | inactive |  | 
